Screening data (PubChem BioAssay)
Mcl1-Bid inh: Mcl-1/Bid binding inhibitors, primary screen, biochemical, TR-FRET, 1536-well | Induced myeloid leukemia cell differentiation protein Mcl-1 (Homo sapiens), Q07820 | TR-FRET Mcl-1/Bid-Dy647 peptide binding | inhibition, % at 21.7 µM | hit rate 0.97% among 220,000;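 active = compounds that cut the binding signal by more than half at the single screening dose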;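 also: His-tagged Mcl-1 with europium anti-His antibody binding Bid BH3 peptide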
Target sequence (Q07820 whole entry, looked up): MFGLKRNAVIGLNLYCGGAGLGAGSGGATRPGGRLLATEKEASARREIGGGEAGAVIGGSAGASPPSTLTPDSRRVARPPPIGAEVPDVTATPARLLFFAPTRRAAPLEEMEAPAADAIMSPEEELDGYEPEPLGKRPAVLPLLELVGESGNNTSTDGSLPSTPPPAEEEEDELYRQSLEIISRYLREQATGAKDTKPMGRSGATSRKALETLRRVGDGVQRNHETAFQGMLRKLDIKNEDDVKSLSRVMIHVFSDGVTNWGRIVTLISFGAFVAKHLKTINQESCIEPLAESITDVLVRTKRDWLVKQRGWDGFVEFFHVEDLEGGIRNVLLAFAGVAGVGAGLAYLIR
MCL1-BIM inh: inhibitors of MCL1 binding to BIM-BH3, primary screen, biochemical, fluorescence polarization | Induced myeloid leukemia cell differentiation protein Mcl-1 (Homo sapiens), Q07820 | GST-MCL1 / FITC-Bim-BH3 fluorescence polarization | inhibition, % at 10.9 µM | hit rate 0.68% among 320,000 | AID 2057, 2009;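 active = inhibition above the mean inhibition of all tested compounds plus 3 SD, set per campaign, cut at about 40% in these data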;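 also: higher means more loss of mP so more displacement of Bim peptide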
BCLXL inh: inhibitors of human Bcl-xL, primary screen, biochemical, fluorescence polarization, HTS; GST-Bcl-xL / FITC-Bim BH3 peptide fluorescence polarization; inhibition, % at 10.9 µM; hit rate 0.7% among 320,000;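 active = inhibition above the mean of all tested compounds plus 3 SD, cutoff set per campaign, cut at about 30% in these data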;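 also: inhibitors lower millipolarization by displacing the labeled peptide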
Target sequence (Q07817 whole entry, looked up): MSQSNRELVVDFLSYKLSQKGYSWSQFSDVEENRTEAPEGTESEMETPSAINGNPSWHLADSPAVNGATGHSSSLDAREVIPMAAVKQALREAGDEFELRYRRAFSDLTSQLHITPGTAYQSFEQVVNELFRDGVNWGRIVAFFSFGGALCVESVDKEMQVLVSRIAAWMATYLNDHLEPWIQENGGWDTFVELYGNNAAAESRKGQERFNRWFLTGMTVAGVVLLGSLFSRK
GLD-1 TGE inh: GLD-1/TGE RNA complex disruptors, primary screen, biochemical, fluorescence polarization; purified GLD-1 + fluorescein TGE RNA; inhibition, % at 5.96 µM; hit rate 0.44% among 320,000; AID 2280, 2010;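 active = percent inhibition above a per-plate cutoff, the plate mean of test compounds plus 3 SD, cut at about 30% in these data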
Mcl1-Noxa inh: Mcl-1/Noxa binding inhibitors, primary screen, biochemical, TR-FRET, 1536-well; Induced myeloid leukemia cell differentiation protein Mcl-1 (Homo sapiens), Q07820; TR-FRET Mcl-1/Noxa peptide binding, 2 h; inhibition, % at 21.7 µM; hit rate 1.5% among 220,000;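 active = compounds that cut the protein-peptide binding signal by more than 50% relative to plate controls in a single-dose test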;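 also: His-tagged Mcl-1 with rhodamine Noxa BH3 peptide and terbium anti-His antibody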
Mcl-1 Bim block: inhibitors of Bim peptide binding to Mcl-1, primary screen, biochemical, bead-based flow cytometry, multiplex | Induced myeloid leukemia cell differentiation protein Mcl-1 (Homo sapiens), Q07820 | Bim peptide-Mcl-1 binding | inhibition, % at 10 µM | hit rate 0.1% among 190,000 | AID 1009, 2008; in the data active = inhibition above about 40%
Large screens that a line does not name were inactive. Rows were chosen to be rich in hits. Some 2.3% of all compounds tested hit in one or more screens of this group.

CC(=O)c1sc(N/N=C\c2cccc(Br)c2)nc1C	Mcl1-Noxa inh 51
Nc1ccc(-c2nc3ccc([N+](=O)[O-])cc3[nH]2)cc1	Mcl1-Noxa inh 51
CCOc1ccccc1CNc1ccc(O)cc1	Mcl1-Noxa inh 72 (no result: MCL1-BIM inh, BCLXL inh, GLD-1 TGE inh)
Cc1ccc(O)c(N=NC2=C(O)CC(C)(C)CC2=O)c1	none
CC(=O)Cc1cc(O)c2ccccc2c1OC(=O)c1ccc(Br)cc1	Mcl1-Bid inh 96 (no result: Mcl-1 Bim block)
Cn1cc(/C=C/c2cc[n+](C)cc2)c2cc(F)ccc21	GLD-1 TGE inh 77 (no result: Mcl1-Bid inh, Mcl1-Noxa inh, Mcl-1 Bim block)
CCc1ccccc1N(CC(=O)NCc1ccco1)C(=O)CCC(=O)Nc1nccs1	none (no result: Mcl1-Bid inh, Mcl1-Noxa inh, Mcl-1 Bim block)
COc1ccc(N2CCN(C(=O)c3ccc(CSc4ccccc4)cc3)CC2)cc1	Mcl1-Noxa inh 96
Cc1cc(C)c(NC(=O)COC(=O)COc2ccc3c(C)cc(=O)oc3c2)c(Cl)c1	none (no result: Mcl1-Bid inh, Mcl1-Noxa inh, Mcl-1 Bim block)
O=C(COC(=O)CCNS(=O)(=O)c1ccc2c(c1)OCCO2)NC1CCCc2ccccc21 (stereo not drawn)	Mcl1-Bid inh 75.6
CC(C)SCC(=O)Nc1ncc2c(n1)-c1ccccc1CC2	BCLXL inh 35
CN(C)/C=C\C(=C/C(=O)C(F)(F)F)Nc1ccccc1Oc1ccccc1	Mcl1-Noxa inh 67
CC(C)(C)OC(=O)NC(Cc1ccccc1)C(=O)O (stereo not drawn)	Mcl1-Bid inh 60 (no result: Mcl-1 Bim block)
CCOc1cc(/C=N/NC(=O)C(=O)NCCCOC(C)C)cc(Br)c1O	Mcl1-Noxa inh 55.9
O=c1[nH]c(=S)[nH]c2nc(-c3ccccc3)cnc12	none (no result: Mcl1-Bid inh, Mcl1-Noxa inh, Mcl-1 Bim block)
CC(=O)Nc1nc2cc3c(cc2s1)OCO3	none
COc1ccc(CC(=O)Nc2ccc(F)c(F)c2F)cc1S(=O)(=O)N1CCOCC1	none (no result: Mcl1-Bid inh, Mcl1-Noxa inh, Mcl-1 Bim block)
Cc1cccc2nc(C(=O)Nc3cccc(C(=O)NC4CC4)c3)cn12	none (no result: Mcl1-Bid inh, Mcl1-Noxa inh, Mcl-1 Bim block)
Nc1c(N(CCCO)C(=O)C2CCCCC2)c(=O)[nH]c(=O)n1Cc1ccccc1	none (no result: Mcl1-Bid inh, MCL1-BIM inh, BCLXL inh, Mcl1-Noxa inh, Mcl-1 Bim block)
O=C(CNS(=O)(=O)c1ccccc1)OCc1cccc([N+](=O)[O-])c1	BCLXL inh 37.6
CCN(CC(=O)NCc1cccs1)C(=O)c1ccc(S(=O)(=O)Nc2ccccc2F)cc1	none (no result: Mcl1-Bid inh, Mcl1-Noxa inh, Mcl-1 Bim block)
O=C(Nc1nccs1)c1cccc(N2C(=O)c3cccc4c([N+](=O)[O-])ccc(c34)C2=O)c1	Mcl1-Bid inh 101, MCL1-BIM inh 47, BCLXL inh 43, GLD-1 TGE inh 69, Mcl1-Noxa inh 93
CCN(CC)c1ccc(NC(=O)Nc2cccc(C(C)=O)c2)cc1	Mcl1-Noxa inh 85.5
Oc1ccc(/C=N/N2CCN(C3c4ccccc4-c4ccccc43)CC2)cc1O	none (no result: Mcl-1 Bim block)
Cc1cc(N2CC(C)OC(C)C2)n2cc(-c3ccccc3)nc2n1 (stereo not drawn)	Mcl1-Bid inh 80
CC(=O)c1cccc(N(C(=O)CNC(=O)c2ccco2)C(C(=O)NCc2ccco2)c2ccccc2)c1 (stereo not drawn)	none
c1ccc(-c2nccc(-c3ccc(-n4cnc5ccccc54)cc3)n2)cc1	Mcl1-Bid inh 55
O=S(=O)([N-]c1nc2ccccc2nc1-[n+]1ccccc1)c1ccccc1	none
COc1ccc(OC)c(NC(=O)CCN2CCN(C)CC2)c1	none (no result: Mcl1-Bid inh, Mcl1-Noxa inh, Mcl-1 Bim block)
C/C(CCc1ccc2c(c1)OCO2)=N\N=C1\NC(=O)CC(C(=O)Nc2ccccc2F)S1 (stereo not drawn)	none
COc1ccc(C(=O)c2sc3nc(C)cc(-c4cccs4)c3c2N)cc1	none (no result: MCL1-BIM inh, BCLXL inh, GLD-1 TGE inh)
CC(=O)c1sc(NC(=O)COc2ccccc2)nc1C	none
O=C(CN1CCN(c2ccccc2O)CC1)Nc1cc([N+](=O)[O-])ccc1Cl	Mcl1-Noxa inh 67.3
O=C(C1=C(O)C(=O)N(CCc2ccccc2)C1c1ccncc1)c1cc2ccccc2o1 (stereo not drawn)	none
CCN(CC(=O)Nc1ccc(NC(C)=O)cc1)C(=O)c1ccc(=O)[nH]c1	none (no result: Mcl1-Bid inh, Mcl1-Noxa inh, Mcl-1 Bim block)
COC(=O)Sc1nc(N2CCOCC2)c2c(c1C#N)CC(C)(C)OC2	none
